Unmarked numbers belong to inactive results. Inconclusive results are not listed. Activity calls are given as the source filed them. Unless noted, calls come from the whole dose curve; as a rule, active = well fitted curve in the direction sought with a large enough effect; inconclusive = small, poorly fitted or top-dose-only effect, or another doubt; inactive = no such curve, though single readings can be large; an effect the other way counts as inactive or inconclusive.

In test [1] the target is Lysosomal acid glucosylceramidase (Homo sapiens) (UniProt P04062). As to the kind of experiment: Glucocerebrosidase-p2 (AID 348; in the data active = potency below about 10 µM; note: potency is the fitted concentration of half-maximal effect). To be noted: purified GBA, blue fluorogenic substrate, 40 min. In outline: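 Normal human glucocerebrosidase (0.2 nM) with blue fluorogenic substrate (80 uM final) in citrate/phosphate pH 5.9 with 10mM sodium taurocholate, 0.01% tween-20; 40 min RT, NaOH/glycine stop; fluorescence Ex 365/Em 440; AC50 from a titration from 0.6 nM upwards.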

Test [2] can be described thus: AP1 Signaling Pathway (AID 357; active = well fitted curve in either direction with a large enough effect, not every such curve was filed as active; note: % is set by controls: 0 for no effect and ±100 for the full control effect). To be noted: ME-180 AP-1-bla reporter, EGF-induced, beta-lactamase ratio, 5 h; at 7.69 µM (top of the series) unless noted. In outline: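 ME-180 cells with beta-lactamase reporter under AP-1 response element, stimulated with EC50 EGF; compounds tested in titration series, 5 h at 37 °C. CCF4 substrate added 2.5 h at room temperature; 460/530 nm emission ratio gave %activity and AC50.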

Test [3] deals with Cytochrome P450 1A2 (Homo sapiens) (UniProt P05177). As to the kind of experiment: p450-cyp1a2 (AID 410; calls by dose curve; note: potency is the fitted concentration of half-maximal effect). Summed up: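 20nM CYP1A2, 100uM Luciferin-ME (=Km), 100mM KPO4; cpd 10 min RT; +NADPH regen, 60 min RT; stop/detect 20 min; luminescence. Normalized to furafylline 57 uM = full inhibition.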
A short description of test [4]: Stat Signaling Pathway (AID 446; active = well fitted curve in either direction with a large enough effect, not every such curve was filed as active;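 note: ME-180 cervical cancer cells given 40 pM IL-6 alongside compound; SIE-controlled beta-lactamase reporter measured as 460/530 nm FRET emission ratio; % is set by controls: 0 for no effect and ±100 for the full control effect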). Summed up: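 Compound effects on IL-6-induced STAT reporter activity were measured in ME-180 cells. After overnight culture, cells were co-treated with 40 pM IL-6 for 5 hrs before beta-lactamase substrate loading at room temperature.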
In test [5] the target is Glucocorticoid receptor (Homo sapiens) (UniProt P04150). Put plainly: GR-GFP Redistribution (AID 450;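 active = compounds whose dose series gives a full or clear partial fitted curve of increased nuclear translocation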; note: potency is the fitted concentration of half-maximal effect). The settings on record: U2OS GR-GFP nuclear translocation, laser cytometry, 2 h.
Test [6] has the same target. Put plainly: GR-EFC Redistribution (AID 451; calls by dose curve; note: potency is the fitted concentration of half-maximal effect). The settings on record: CHO-K1 GR-EFC translocation, beta-gal luminescence, 2 h. In outline: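 CHO-K1 cells stably expressing nuclear-localized β-gal enzyme acceptor and GR fused C-terminally to the enzyme donor fragment; ligand-driven nuclear translocation restores β-gal by complementation. Compounds titrated up to 46 uM final, 2 h at 37 °C; luminescence read.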

Test [7] addresses Mitogen-activated protein kinase 10 (Mus musculus) (UniProt Q61831). Put plainly: JNK3 AlphaScreen Assay (AID 530; active = well fitted curve in either direction with a large enough effect, not every such curve was filed as active;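 note: kinase came from lysate of stimulated human HepG2 cells; signal reports phosphorylation of biotinylated GST-cJun 1-79 at Ser73 with 10 µM ATP; % is set by controls: 0 for no effect and ±100 for the full control effect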). In outline: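 Biotinylated GST-cJun(1-79) served as substrate for JNK3 in HepG2 lysates stimulated with IL-1beta and TNF-alpha. ATP was 10 uM final, pH 7.6. Ser73 phosphorylation was quantified by AlphaScreen (680 nm excitation).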
In test [8] the target is 3',5'-cyclic-AMP phosphodiesterase 4B (Homo sapiens) (UniProt Q07343). Put plainly: qHTS Assay for Inhibitors of PDE-IV (AID 607; active = well fitted activation curve with a large enough effect in the main read-out, with a control signal flat, not every such curve was filed as active; note: % of control where 0% means no effect). Summed up:
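ACTOne HEK293 cells carry a modified cAMP-gated CNG channel and express endogenous PDE4; plated 1000 cells/well, compounds up to 22.9 uM final. Membrane-potential dye fluorescence (ex 535/em 590) was read; parental cells received 10 uM forskolin + 100 uM RO 20-1724.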
Background: In qHTS, concentration-response curves come from the screen itself.

Test [9] has as its target Cytochrome P450 2C9 (Homo sapiens) (UniProt P11712). Put plainly: qHTS Assay for Inhibitors and Substrates of Cytochrome P450 2C9 (AID 883). Note: potency is the fitted concentration of half-maximal effect; nearly all actives have a fitted effect of over 60% in size. Summed up: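 A luminogenic readout tracked human CYP2C9 (10nM) converting deoxyluciferin (100uM, at KM) in 25mM KPO4 during 60 min at 37C with regenerated NADPH. Values normalized to 57uM sulphaphenazole as complete inhibition.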
Test [10] concerns the target Cytochrome P450 3A4 (Homo sapiens) (UniProt P08684). As to the kind of experiment: qHTS Assay for Inhibitors and Substrates of Cytochrome P450 3A4 (AID 884). Note: potency is the fitted concentration of half-maximal effect; nearly all actives have a fitted effect of over 50% in size. In outline:
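Luminescent readout of luciferin produced by CYP3A4 (20 nM) dealkylation of Luciferin-PPXE, 25 uM (its KM). NADPH-driven reaction ran 60 min at RT after 10 min compound preincubation; data scaled to 57 uM ketoconazole as 100% inhibition.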

Test [11] shares this target. Put plainly: qHTS Assay for Activators of Cytochrome P450 3A4 (AID 885). Note: nearly all actives have a fitted effect of over 65% in size. Summed up: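 CYP3A4 activity: Luciferin-PPXE O-dealkylation, 25uM substrate, 200mM KPO4, RT throughout. Read-out is luciferase luminescence; higher values reflect activation.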
For test [12], the target named is Cytochrome P450 2C19 (Homo sapiens) (UniProt P33261). As to the kind of experiment: qHTS Assay for Inhibitors and Substrates of Cytochrome P450 2C19 (AID 899). Note: potency is the fitted concentration of half-maximal effect; nearly all actives have a fitted effect of over 60% in size. In outline:
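NADPH-dependent conversion of Luciferin-H EGE (10uM, at KM) by 5nM enzyme in 50mM KPO4, 60 min at 37C following 10 min compound preincubation. Stopped with luciferin detection buffer; luminescence read after 20 min.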

In test [13] the target is Rap guanine nucleotide exchange factor 3 (Homo sapiens) (UniProt O95398). Put plainly: Confirmatory qHTS for antagonist of cAMP-regulated guanine nucleotide exchange factor 3 (EPAC1) (AID 1645880).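 For activity, negative = inhibition: plate controls were DMSO only for no effect and full effect of the ATA control for full effect.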 Note: nearly all actives have a fitted effect of over 55% in size. Note: potency is the fitted concentration of half-maximal effect. To be noted: EPAC1 Rap1B-BODIPY-GDP exchange, fluorescence; activity, negative = inhibition: at 115 µM (top of the series). In outline: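 Released BODIPY-GDP fluoresces less than Rap1-bound BODIPY-GDP; the signal is followed at 480/540 nm at 5-min intervals over 30 min, after 5 min at room temperature. Reactions contain 100 nM EPAC1, 250 nM RAP1B-BODIPY-GDP and 50 uM GDP; results are normalized to ATA and DMSO.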

Test [14] deals with Rap guanine nucleotide exchange factor 4 (Homo sapiens) (UniProt Q8WZA2). As to the kind of experiment: Confirmatory qHTS for antagonist of cAMP-regulated guanine nucleotide exchange factor 4 (EPAC2) (AID 1645885). Note: nearly all actives have a fitted effect of over 25% in size. Note: potency is the fitted concentration of half-maximal effect.
The target of test [15] is Rap guanine nucleotide exchange factor 3 (Homo sapiens) (UniProt O95398). As to the kind of experiment: Counterscreen qHTS for antagonist of cAMP-regulated guanine nucleotide exchange factor 3 (EPAC1) (AID 1645888). Note: % of control where 0% means no effect. In outline: (§1)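 Measured: fluorescence of BODIPY-GDP bound to Rap1B, which falls as exchange proceeds. Conditions include 50 uM competing GDP, 5 and 30 min reads, and a later cAMP challenge for antagonist detection.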
Background: A counterscreen serves to expose hits that act by an unwanted route or on another target.

Test [16] has the same target. As to the kind of experiment: Counterscreen qHTS for agonist of cAMP-regulated guanine nucleotide exchange factor 3 (EPAC1) (AID 1645889). For activation: % of control where 0% means no effect. Note: nearly all actives have a fitted effect of over 40% in size. Note: potency is the fitted concentration of half-maximal effect. In outline: as §1
In test [17] the target is Tumor susceptibility gene 101 protein (Homo sapiens) (UniProt Q99816). As to the kind of experiment: qHTS Assay for Iinhibitors of HIV-1 Budding by Blocking the Interaction of PTAP/TSG101: Hit Validation (AID 651600). Note: nearly all actives have a fitted effect of over 70% in size. Note: potency is the fitted concentration of half-maximal effect. Summed up: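 FITC-PTAP peptide (50 nM final) binding to Tsg101 binding domain (10 uM final) was measured by polarization after 20 min at r.t. with compounds, in 10 mM HEPES pH 7.5 buffer with 0.15 M NaCl and 0.01% Tween 20.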

Test [18] is described as follows: NFAT Signaling Pathway (AID 444; active = well fitted curve in either direction with a large enough effect, not every such curve was filed as active;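 note: carbachol stimulus at about its EC50 of 1 µM final; % is set by controls: 0 for no effect and ±100 for the full control effect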). The settings on record: Jurkat NFAT-bla M1, carbachol, beta-lactamase ratio, 5 h; at 7.69 µM (top of the series) unless noted. In outline: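 Jurkat cells carrying an NFAT-driven β-lactamase reporter and co-transfected muscarinic M1 receptor were treated with compound plus carbachol (1 uM final, an EC50 level) for 5 h at 37 °C. CCF4 loading followed for 1 h at RT; 460/530 nm ratio gave %activity.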

Chain of Rap guanine nucleotide exchange factor 4 (Homo sapiens) (Q8WZA2 whole entry, looked up): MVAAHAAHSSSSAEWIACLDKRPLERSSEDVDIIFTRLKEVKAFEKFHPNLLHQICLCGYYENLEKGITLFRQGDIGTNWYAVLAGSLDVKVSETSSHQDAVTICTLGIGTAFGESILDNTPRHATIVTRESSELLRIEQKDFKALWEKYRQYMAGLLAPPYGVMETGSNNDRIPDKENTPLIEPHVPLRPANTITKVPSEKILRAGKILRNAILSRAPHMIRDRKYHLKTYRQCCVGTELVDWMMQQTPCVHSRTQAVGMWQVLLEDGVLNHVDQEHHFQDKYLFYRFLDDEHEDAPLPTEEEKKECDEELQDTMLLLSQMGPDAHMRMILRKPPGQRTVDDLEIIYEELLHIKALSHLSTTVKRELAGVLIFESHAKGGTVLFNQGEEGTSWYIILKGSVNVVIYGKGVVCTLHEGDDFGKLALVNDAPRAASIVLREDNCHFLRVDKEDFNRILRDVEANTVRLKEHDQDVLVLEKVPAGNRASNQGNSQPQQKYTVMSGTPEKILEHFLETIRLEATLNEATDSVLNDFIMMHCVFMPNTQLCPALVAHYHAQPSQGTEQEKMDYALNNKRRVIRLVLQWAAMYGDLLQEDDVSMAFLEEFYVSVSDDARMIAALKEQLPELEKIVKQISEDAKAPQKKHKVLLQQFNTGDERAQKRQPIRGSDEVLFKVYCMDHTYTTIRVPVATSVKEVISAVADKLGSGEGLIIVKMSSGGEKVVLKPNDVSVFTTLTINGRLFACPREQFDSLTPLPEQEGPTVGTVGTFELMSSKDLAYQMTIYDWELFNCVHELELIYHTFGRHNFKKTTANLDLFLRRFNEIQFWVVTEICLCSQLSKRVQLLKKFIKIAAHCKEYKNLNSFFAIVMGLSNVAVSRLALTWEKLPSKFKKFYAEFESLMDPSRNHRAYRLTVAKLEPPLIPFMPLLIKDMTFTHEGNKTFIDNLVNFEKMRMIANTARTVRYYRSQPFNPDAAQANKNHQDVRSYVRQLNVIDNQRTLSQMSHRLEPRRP
Chain of Glucocorticoid receptor (Homo sapiens) (P04150 whole entry, looked up, the tested form may be a part): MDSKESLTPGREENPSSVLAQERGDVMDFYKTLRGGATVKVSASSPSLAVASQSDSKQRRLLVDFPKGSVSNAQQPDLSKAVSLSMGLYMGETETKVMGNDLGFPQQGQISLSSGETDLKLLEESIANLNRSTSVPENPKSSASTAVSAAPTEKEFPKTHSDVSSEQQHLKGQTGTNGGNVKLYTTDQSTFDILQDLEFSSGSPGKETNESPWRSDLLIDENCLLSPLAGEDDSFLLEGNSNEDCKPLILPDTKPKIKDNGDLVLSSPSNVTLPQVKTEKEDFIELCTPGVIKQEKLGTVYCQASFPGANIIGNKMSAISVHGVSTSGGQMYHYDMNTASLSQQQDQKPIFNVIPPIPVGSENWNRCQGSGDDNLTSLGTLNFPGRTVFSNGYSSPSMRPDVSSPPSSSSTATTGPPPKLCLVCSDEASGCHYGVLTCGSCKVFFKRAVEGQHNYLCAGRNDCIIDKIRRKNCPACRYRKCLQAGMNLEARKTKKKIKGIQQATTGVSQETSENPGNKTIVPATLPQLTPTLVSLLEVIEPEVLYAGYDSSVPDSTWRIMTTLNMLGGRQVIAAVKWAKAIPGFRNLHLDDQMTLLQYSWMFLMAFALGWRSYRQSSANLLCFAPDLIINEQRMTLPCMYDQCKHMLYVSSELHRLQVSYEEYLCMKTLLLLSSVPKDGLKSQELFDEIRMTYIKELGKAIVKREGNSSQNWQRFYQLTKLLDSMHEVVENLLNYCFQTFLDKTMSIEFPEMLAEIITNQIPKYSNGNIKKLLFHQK
Chain of Rap guanine nucleotide exchange factor 3 (Homo sapiens) (O95398 whole entry, looked up): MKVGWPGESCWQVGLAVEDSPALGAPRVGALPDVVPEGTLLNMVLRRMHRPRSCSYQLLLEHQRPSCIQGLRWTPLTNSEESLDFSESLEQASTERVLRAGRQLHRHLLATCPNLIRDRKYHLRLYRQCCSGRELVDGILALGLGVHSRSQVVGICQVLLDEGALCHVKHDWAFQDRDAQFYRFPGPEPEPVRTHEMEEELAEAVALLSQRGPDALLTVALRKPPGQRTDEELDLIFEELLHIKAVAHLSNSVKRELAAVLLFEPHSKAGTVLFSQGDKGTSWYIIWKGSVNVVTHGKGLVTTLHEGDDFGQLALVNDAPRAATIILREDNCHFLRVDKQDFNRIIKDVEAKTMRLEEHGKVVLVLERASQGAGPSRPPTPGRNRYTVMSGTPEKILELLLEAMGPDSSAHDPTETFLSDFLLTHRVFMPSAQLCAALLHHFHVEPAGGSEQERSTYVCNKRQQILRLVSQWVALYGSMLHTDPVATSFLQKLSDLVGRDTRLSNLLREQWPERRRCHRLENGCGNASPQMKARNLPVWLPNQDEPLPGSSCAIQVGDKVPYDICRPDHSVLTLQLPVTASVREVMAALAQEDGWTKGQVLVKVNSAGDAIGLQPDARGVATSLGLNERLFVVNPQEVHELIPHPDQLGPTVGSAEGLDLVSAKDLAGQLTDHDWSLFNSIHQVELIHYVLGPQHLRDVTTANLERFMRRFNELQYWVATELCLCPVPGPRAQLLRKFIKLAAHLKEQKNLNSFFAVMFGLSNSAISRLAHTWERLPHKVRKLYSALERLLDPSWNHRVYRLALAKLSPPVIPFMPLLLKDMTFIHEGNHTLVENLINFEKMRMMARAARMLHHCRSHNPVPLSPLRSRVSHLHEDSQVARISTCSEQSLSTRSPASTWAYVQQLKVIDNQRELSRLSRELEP
Chain of Cytochrome P450 1A2 (Homo sapiens) (P05177 whole entry, looked up): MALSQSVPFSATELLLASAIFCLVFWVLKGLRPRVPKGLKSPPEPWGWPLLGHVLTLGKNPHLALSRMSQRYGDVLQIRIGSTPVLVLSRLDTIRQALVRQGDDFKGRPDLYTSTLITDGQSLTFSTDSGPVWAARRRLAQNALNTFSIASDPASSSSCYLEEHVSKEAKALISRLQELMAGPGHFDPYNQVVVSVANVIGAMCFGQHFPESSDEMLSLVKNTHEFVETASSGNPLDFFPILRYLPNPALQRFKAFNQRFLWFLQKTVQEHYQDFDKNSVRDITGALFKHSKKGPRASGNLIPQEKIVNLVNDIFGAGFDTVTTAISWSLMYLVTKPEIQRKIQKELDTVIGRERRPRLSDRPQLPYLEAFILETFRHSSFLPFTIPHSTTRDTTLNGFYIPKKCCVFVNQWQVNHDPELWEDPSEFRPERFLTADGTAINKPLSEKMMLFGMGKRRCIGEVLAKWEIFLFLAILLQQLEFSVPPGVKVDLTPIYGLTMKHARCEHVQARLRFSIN
Chain of Cytochrome P450 2C19 (Homo sapiens) (P33261 whole entry, looked up): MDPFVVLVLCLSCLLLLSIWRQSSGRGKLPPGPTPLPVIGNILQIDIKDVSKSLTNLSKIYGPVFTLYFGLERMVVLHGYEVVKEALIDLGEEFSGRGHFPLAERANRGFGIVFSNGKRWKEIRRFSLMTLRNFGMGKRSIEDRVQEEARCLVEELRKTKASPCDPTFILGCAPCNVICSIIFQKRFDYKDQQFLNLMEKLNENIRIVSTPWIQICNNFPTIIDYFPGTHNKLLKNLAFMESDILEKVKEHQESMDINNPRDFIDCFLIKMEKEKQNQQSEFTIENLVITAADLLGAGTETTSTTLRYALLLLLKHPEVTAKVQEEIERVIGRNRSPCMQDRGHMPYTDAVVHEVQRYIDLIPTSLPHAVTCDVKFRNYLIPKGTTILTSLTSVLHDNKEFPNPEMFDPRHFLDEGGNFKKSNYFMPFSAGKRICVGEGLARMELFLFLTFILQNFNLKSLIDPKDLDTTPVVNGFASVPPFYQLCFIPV
Chain of 3',5'-cyclic-AMP phosphodiesterase 4B (Homo sapiens) (Q07343 whole entry, looked up): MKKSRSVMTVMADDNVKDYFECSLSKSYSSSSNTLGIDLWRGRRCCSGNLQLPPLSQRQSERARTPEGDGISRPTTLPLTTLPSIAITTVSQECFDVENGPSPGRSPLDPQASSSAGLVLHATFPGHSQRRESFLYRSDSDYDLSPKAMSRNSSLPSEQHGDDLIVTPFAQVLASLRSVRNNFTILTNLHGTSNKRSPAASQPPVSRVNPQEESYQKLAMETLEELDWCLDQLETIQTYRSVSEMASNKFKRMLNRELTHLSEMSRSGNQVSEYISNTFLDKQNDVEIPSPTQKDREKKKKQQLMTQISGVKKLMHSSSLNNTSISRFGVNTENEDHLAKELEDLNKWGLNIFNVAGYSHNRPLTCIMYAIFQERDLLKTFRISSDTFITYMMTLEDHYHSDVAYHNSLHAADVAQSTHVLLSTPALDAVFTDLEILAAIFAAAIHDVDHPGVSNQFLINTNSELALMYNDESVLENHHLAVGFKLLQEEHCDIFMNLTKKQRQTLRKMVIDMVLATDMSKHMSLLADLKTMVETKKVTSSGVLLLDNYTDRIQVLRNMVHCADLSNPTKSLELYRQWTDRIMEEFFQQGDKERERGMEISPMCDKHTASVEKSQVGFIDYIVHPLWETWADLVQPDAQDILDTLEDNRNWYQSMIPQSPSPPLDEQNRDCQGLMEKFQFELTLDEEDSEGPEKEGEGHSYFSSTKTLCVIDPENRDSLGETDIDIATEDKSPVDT
Chain of Lysosomal acid glucosylceramidase (Homo sapiens) (P04062 whole entry, looked up): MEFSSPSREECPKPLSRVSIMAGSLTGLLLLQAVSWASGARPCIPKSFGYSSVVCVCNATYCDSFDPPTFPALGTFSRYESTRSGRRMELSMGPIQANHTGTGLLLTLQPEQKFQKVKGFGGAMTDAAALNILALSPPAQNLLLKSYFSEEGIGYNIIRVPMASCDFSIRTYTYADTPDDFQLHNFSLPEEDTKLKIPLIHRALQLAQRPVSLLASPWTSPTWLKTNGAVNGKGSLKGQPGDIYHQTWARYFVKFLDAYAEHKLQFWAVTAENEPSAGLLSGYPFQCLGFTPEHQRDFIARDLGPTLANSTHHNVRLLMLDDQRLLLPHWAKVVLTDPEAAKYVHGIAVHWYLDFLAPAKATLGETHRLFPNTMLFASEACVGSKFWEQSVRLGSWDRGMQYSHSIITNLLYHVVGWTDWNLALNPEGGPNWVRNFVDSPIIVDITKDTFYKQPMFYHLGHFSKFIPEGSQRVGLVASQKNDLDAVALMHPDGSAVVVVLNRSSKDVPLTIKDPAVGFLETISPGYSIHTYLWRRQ

Consider `Clc1ccccc1NN(Cc1ccncc1)c1ccccc1Cl`, for which the Potency in test [1] is greater than 11.4 µM; in test [3], 5.01 µM (active); in test [5], greater than 46 µM; in test [6], greater than 9.22 µM; in [9], 1.58 µM (active); in test [10], 0.251 µM (active). Also, the Potency is 1.26 µM (active) in test [12] and 16.9 µM (active) in test [14]. Besides, the activity change, negative = inhibition was -14.2% in test [2] and 3.26% [at 11.4 µM] in [7]. The outcome in test [4] was inactive. The Potency result in test [8], in test [13] and in test [15] was “inactive” each time. The activity change, positive = activation in [11] was -76.6% [at 11.4 µM].
With `COc1ccc(C(=O)Nc2nc(-c3ccc(OC)cc3)c(-c3ccc([N+](=O)[O-])cc3)s2)cc1`, the Potency entry in [13], in [14] and in test [15] was “inactive” throughout. In test [16], the Potency is 63.1 µM (active).
Consider `CN1C(=O)c2cccc3c(N)ccc(c23)C1=O`, for which the Potency in test [17] was 5.8 µM (active); in test [16] it was 10 µM (active). The Potency entry in test [13], in [14] and in test [15] was “inactive” throughout.
In the case of `COc1ccc(C(=O)N(CCc2ccccc2)Cc2cccs2)c(OC)c1`, the Potency entry in test [13], in test [14], in [15] and in [16] was “inactive” in each case.
In the case of `COc1ccccc1N1N=C(C(=O)c2ccccc2)C2C(=O)N(c3ccc(Br)cc3)C(=O)C21` (stereo not given), the Potency entry in test [13], in [14] and in test [15] was “inactive” in each case. The Potency in [16] is 17.8 µM (active).
As to `N=C(N)c1ccc(N=Nc2c(O)ccc3c2[nH]c2ccccc23)cc1`, the Potency in test [1] is greater than 11.4 µM; in [3] it was 1.58 µM (active); in test [5], greater than 46 µM; in [6], greater than 9.22 µM; in test [12], 1.26 µM (active); in [13], 56.2 µM (active). The activity change, negative = inhibition in test [2] was 13.5%; in test [18], 8.15%; in test [7] it was -6.35% [at 11.4 µM]; in test [15], -5.36% [at 30.8 µM]. Besides, the compound was classed as inactive in test [4]. The Potency entry in [8] and in test [14] was “inactive” in each case. The activation in test [16] was 33.2% [at 30.8 µM].
As to `COc1ccc(C(=O)Nc2nc(-c3ccc([N+](=O)[O-])cc3)c(-c3ccc(OC)cc3)s2)cc1`, the Potency result in test [17], in [13], in [14] and in [15] was “inactive” each time. For the same compound, the Potency in test [16] is 63.1 µM (active).
For the compound `COc1ccccc1C(=O)Oc1ccc2c(c1)O/C(=C\c1ccncc1)C2=O`, the Potency entry in test [13] and in test [15] was “inactive” each time. Also, the Potency in test [14] is 84.9 µM (active); in test [16], 35.5 µM (active).

For the origin of these results see PubChem BioAssay (NCATS).
